# Results: PubChem BioAssay AID686977 (Southern Research Specialized Biocontainment Screening …, 2013)
# Hit rate of the full screen: of about 9,400 compounds, fewer than 10 were called active. About 5% were inconclusive and are not listed. The list is a sample of the results. Entries with a potency or affinity are not part of this list. Unmarked numbers belong to inactive results. How the calls were made is not given here.
# Assay: Vibrio cholerae quorum sensing activators, luminescence (AID 686977)
# Conditions: V. cholerae quorum sensing reporter, 6 h, hits give high values; dose 50, dose unit µM unless noted
row,SMILES,luminescence
1,CCN(CC)c1ncnc2sc(C(=O)N3CCN(c4ccc(OC)cc4)CC3)c(C)c12,160
2,c1cc2c3c(cccc3c1)NC1(CCCCC1)N2,40
3,O=C(Nc1ccc(Cc2ccncc2)cc1)c1ccc(Cl)c([N+](=O)[O-])c1,0
4,COc1cccc(S(=O)(=O)NCc2ccc(C(=O)NCC3CCCO3)cc2)c1 (stereo unspecified),40
5,O=C(Nc1ccc2c(c1)OCCO2)c1ccc(CN2CCOCC2)cc1,0
6,COCCOC(=O)C1=C(C)NC2=C(C(=O)CC(c3cccs3)C2)C1c1ccsc1 (stereo unspecified),40
7,CCN1CCN(c2nc3c(c(=O)[nH]c(=O)n3C)n2CCSc2nc3ccccc3s2)CC1,0
8,CCc1ccc(C2CC(c3ccc(F)cc3)Nc3nc(N)nn32)cc1 (stereo unspecified),40
9,COc1ccccc1C(=O)N1CCNC(=O)C1CC(=O)Nc1cccc(C)c1 (stereo unspecified),0
10,O=C(O)c1[nH]c2ccccc2c1CC(=O)N1CCOCC1,0
11,Cc1cc(C(=O)Nc2c(C)nn(Cc3ccc(F)cc3)c2C)on1,0
12,COC(=O)c1ccc(NC(=O)CN(Cc2ccc(Cl)cc2)S(C)(=O)=O)cc1,0
13,CC(C)SCCCOc1ccc(C(C)(C)C)cc1,0
14,CCOC(=O)C1CCCN(c2c(NCCCN(C)c3ccccc3)c(=O)c2=O)C1 (stereo unspecified),0
15,COC(=O)c1ccc(NC(=O)CSc2nnc(COc3ccc4c(c3)CCCC4)o2)cc1,40
16,CCC(=O)NCCCOc1ccccc1,0
17,O=C(Nc1ccc2c(c1)CCC2)c1cc(S(=O)(=O)N2CCN(c3ccccc3)CC2)ccc1Cl,0
18,CCOC(=O)c1sc2nc(C)cc(C)c2c1NC(=O)c1ccco1,0
19,CCOC(=O)N1CCC(NC(=O)C(Cc2ccccc2)NC(=O)C2CCCCC2)CC1 (stereo unspecified),0
20,CCOc1cc(N2CCOCC2)c(OCC)cc1NC(=O)CN1CCc2ccccc2C1,0
21,CCn1ncc(C2=NOC(C(=O)NCc3ccc(OC)cc3)C2)c1C (stereo unspecified),0
22,COc1ccc(-n2c(Cn3c(=O)sc4ccccc43)nnc2SCC(=O)N2CCCCC2)cc1,0
23,COc1ccc(NC(=O)c2c(NC(=O)CNCc3ccco3)sc3c2CCC3)c(OC)c1,40
24,COC(=O)c1nc2cc(C)ccn2c1F,40

row,SMILES,luminescence
1,Cc1ccc(NS(=O)(=O)c2cc(C(N)=O)ccc2C)cc1,0
2,Cc1ccc([N+](=O)[O-])cc1N=Cc1ccc(Br)s1,40
3,CC(=O)N(c1ccc(Br)cc1)C1C=CS(=O)(=O)C1 (stereo unspecified),0
4,Cc1cc2ccccc2n1CCNC(=O)c1cccs1,0
5,Cc1cc(C)nc(NC(=O)c2cnc3sccn3c2=O)n1,0
6,CCn1c(=O)cc(OCC(=O)NCCC(C)C)c2ccccc21,40
7,C=CCNC(=O)CN(c1cccc(Br)c1)S(C)(=O)=O,0
8,CCOC(=O)c1c(-c2ccccc2)csc1NC(=O)c1ccc(S(=O)(=O)N2CC(C)OC(C)C2)cc1 (stereo unspecified),40
9,COc1cc(C(=O)N(Cc2cccc(Cl)c2)C2CCS(=O)(=O)C2)cc(OC)c1OC (stereo unspecified),40
10,Cc1ccc2oc(=O)c3cnn(CC(=O)NC4CCN(Cc5ccccc5)CC4)c3c2c1,0
11,CC(C)C(=O)Nc1nc2cc3c(cc2s1)OCO3,0
12,COC(=O)c1[nH]c2cc(OC)ccc2c1NC(=O)CCN1CCN(c2ccccc2)CC1,40
13,O=C(Nc1cccc(F)c1)c1cccnc1N1CCOCC1,80
14,COc1ccccc1N1CCN(C(=O)Oc2ccccc2)CC1,0
15,COc1cc(S(=O)(=O)N2CCC(N3CCCCC3)CC2)ccc1-n1cnnn1,0
16,CC(Oc1ccc(-c2ccccc2)c(F)c1)c1ccn(S(=O)(=O)c2ccc(F)cc2)n1 (stereo unspecified),120
17,COc1ccccc1NC(=O)C1=C(C)NC(=O)NC1c1ccc(C)cc1 (stereo unspecified),80
18,O=C(O)CCCSCC(=O)Nc1ccccc1,0
19,O=C(C[n+]1ccc(C(=O)N/N=C/c2ccc(OCc3ccccc3)cc2)cc1)c1ccccc1,0
20,CCOC(=O)C1=C(C)Nc2nnnn2C1c1ccc(OC)c(Br)c1 (stereo unspecified),0
21,Cc1c(Cl)cccc1NC(=O)CN1C(=O)CSc2ncccc21,0
22,O=c1cc(NC2CCCCC2)c2ccccc2o1,0
23,CCOc1ccc(CNC(=O)C(CC)n2nc(C)n3c(cc4occc43)c2=O)cc1OC (stereo unspecified),0
24,CNc1ccccc1-c1nc2ccccc2n(C)c1=O,0

row,SMILES,luminescence
1,O=C(Nc1ccc(Cl)cn1)C1CCCN1S(=O)(=O)c1ccc(Cl)cc1 (stereo unspecified),0
2,CCC(Oc1ccccc1)C(=O)Nc1ccccc1OC (stereo unspecified),0
3,CCOCCn1c(SCCc2ccccc2)nc2c1c(=O)[nH]c(=O)n2C,0
4,Cc1nn(C2CCS(=O)(=O)C2)c(Cl)c1/C=C/C(=O)OCC(=O)Nc1ccccc1OC(F)F (stereo unspecified),0
5,COc1ccc(S(=O)(=O)Cc2ccc(C(=O)NCc3ccccn3)o2)cc1,0
6,CCOC(=O)N1CCN(C(=O)CSc2nc3c([nH]c4ccccc43)c(=O)n2C)CC1,40
7,C#CCN1C(=O)C2C(C(=O)NC)C3C=CC2(O3)C1C(=O)NCc1ccc(OC)cc1 (stereo unspecified),40
8,CCCNC(=O)C(NS(=O)(=O)c1ccc2c(c1)c(=O)n(C)c(=O)n2C)c1ccccc1 (stereo unspecified),40
9,CN[C@H]1[C@@H](O)[C@H](O[C@H]2[C@@H](O)[C@@H](OC3OC(CN)=CCC3N)[C@H](N)C[C@@H]2N)OC[C@@]1(C)O (stereo partly specified),"40 [dose 10, dose unit µg/mL]"
10,CCc1ccc(CCC(=O)Nc2ccc(C)c(C)c2)o1,0
11,CCc1cccc(OCCOCCN2CCCC2)c1,40
12,CCOC(=O)c1ccccc1NC(=O)c1cc(S(=O)(=O)N2CCOCC2)ccc1F,0
13,Cc1ccc(S(=O)(=O)CCc2nnc(NC(=O)C3CCCO3)s2)cc1 (stereo unspecified),0
14,COC(=O)c1cc(-c2ccc(Br)cc2)n[nH]1,0
15,CN(C)S(=O)(=O)c1ccc(S(=O)(=O)N2CCN(CCC#N)CC2)cc1,40
16,COc1cc(C2Nc3ccc4ncccc4c3C3=C2C(=O)CC(C)(C)C3)cc(OC)c1O (stereo unspecified),0
17,CN(CC(=O)N1CCc2ccccc2C1)S(=O)(=O)c1ccc2c(c1)c(=O)n(C)c(=O)n2C,40
18,CCOc1ccc(CCNC(=O)Cn2c(=O)oc3ccccc32)cc1OCC,0
19,COC(=O)c1cc(=O)n(CCc2ccc(OC)c(OC)c2)c(=Nc2ccc(F)c(Cl)c2)s1,40
20,CCc1nnc(NC(=O)CSc2nnc(-c3ccco3)n2C)s1,0
21,CN/C(=C/[N+](=O)[O-])NCCSCc1csc(CN(C)C)n1,"0 [dose 10, dose unit µg/mL]"
22,CCCCCCN1CC(O)=C(c2ccccc2)C1=N,0
23,CC1CCN(C(=O)CSc2nc3c(cnn3-c3ccc(Cl)cc3)c(=O)[nH]2)CC1,0
